“And” between values parts separate entries of the source, which are not always exact repeats. Equal values may be shown once. The panel holds about 83,000 compounds, 20% with a hit somewhere; the sample as a whole holds those more often.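 Percent growth is the endpoint: 0 to 100 indicates growth inhibition (40 means 60% inhibition), 0 means no net growth, and negative values indicate cell death.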 The source made the active and inactive calls. Rule for the calls: active = growth percent below 10; inactive = the rest.
What was measured:
Assay in all cases: NCI-60 one-dose screen, 48 h (100 = growth as untreated, 0 = no growth, -100 = all killed)
[1] = tested on: HCT-15 colon; conditions: 10 µM
[2] = tested on: HT29 colon; conditions: 10 µM
[3] = tested on: SNB-75 CNS; conditions: 10 µM
[4] = tested on: SNB-19 CNS; conditions: 10 µM
[5] = tested on: U251 CNS; conditions: 10 µM
[6] = tested on: PC-3 prostate; conditions: 10 µM
[7] = tested on: SK-MEL-5 melanoma; conditions: 10 µM
[8] = tested on: UACC-62 melanoma; conditions: 10 µM unless noted
[9] = tested on: LOX IMVI melanoma; conditions: 10 µM
[10] = tested on: SK-MEL-28 melanoma; conditions: 10 µM
[11] = tested on: SK-MEL-2 melanoma; conditions: 10 µM
[12] = tested on: SN12C renal; conditions: 10 µM
[13] = tested on: UO-31 renal; conditions: 10 µM
[14] = tested on: CAKI-1 renal; conditions: 10 µM
[15] = tested on: A498 renal; conditions: 10 µM
[16] = tested on: HL-60(TB) leukemia; conditions: 10 µM
[17] = tested on: CCRF-CEM leukemia; conditions: 10 µM
[18] = tested on: ACHN renal; conditions: 10 µM
[19] = tested on: EKVX NSCLC; conditions: 10 µM
[20] = tested on: TK-10 renal; conditions: 10 µM unless noted

With CC(C)(C)OOC(=O)/C=C\C(=O)OOC(C)(C)C the growth [1] was 106% (inactive), the growth [2] was 105% (inactive) and the growth [3] was 98.5% (inactive). For the same compound, the growth [4] was 91.9% (inactive), the growth [5] was 99.2% (inactive) and the growth [6] was 95.4% (inactive). The growth [7] was 106% (inactive), the growth [8] was 94.7% (inactive) and the growth [9] was 107% (inactive). The growth [10] was 109% (inactive), the growth [11] was 103% (inactive) and the growth [12] was 97.3% (inactive). For the same compound, the growth [13] was 103% (inactive), the growth [14] was 127% (inactive) and the growth [15] was 109% (inactive). For the same compound, the growth [16] was 74.6% (inactive) and the growth [17] was 96.4% (inactive).
Oc1ccccc1-c1ccccc1 was tested, and the growth [1] was 104% (inactive) and 94.6% (inactive), the growth [2] was 97% (inactive) and 98.8% (inactive) and the growth [3] was 97.4% (inactive) and 79.2% (inactive). The growth [4] was 101% (inactive) and 93.4% (inactive), the growth [5] was 99% (inactive) and 98.1% (inactive) and the growth [6] was 94.4% (inactive) and 98.6% (inactive). The growth [7] was 102% (inactive) and 97.7% (inactive), the growth [8] was 98.5% (inactive) and 96% (inactive) and the growth [9] was 92.3% (inactive) and 108% (inactive). For the same compound, the growth [10] was 112% (inactive) and 102% (inactive), the growth [11] was 98.1% (inactive) and 98.2% (inactive) and the growth [12] was 104% (inactive) and 92.6% (inactive). For the same compound, the growth [13] was 91.1% (inactive), the growth [18] was 95.2% (inactive) and 104% (inactive) and the growth [14] was 97.4% (inactive) and 121% (inactive). For the same compound, the growth [15] was 85.5% (inactive) and 108% (inactive), the growth [16] was 96.2% (inactive) and 103% (inactive) and the growth [17] was 103% (inactive) and 94.8% (inactive).
For O=c1[nH]c2ccccc2n1C1CCN(CCCC(c2ccc(F)cc2)c2ccc(F)cc2)CC1, the growth [1] was 37.7% (inactive) and -3.08% (active), the growth [2] was 9.69% (active) and -2.65% (active) and the growth [3] was 77.1% (inactive) and 106% (inactive). The growth [4] was 77.9% (inactive) and 68.2% (inactive), the growth [5] was -1.25% (active) and 17.5% (inactive) and the growth [6] was -21.4% (active) and 21.3% (inactive). For the same compound, the growth [7] was 23.6% (inactive) and -86.5% (active), the growth [8] was 38.4% (inactive) and 30.3% (inactive) and the growth [9] was 15.6% (inactive) and -22.7% (active). The growth [10] was 82.2% (inactive) and -53.2% (active), the growth [11] was 95.8% (inactive) and 63.6% (inactive) and the growth [19] was 42.1% (inactive) and 51.4% (inactive). The growth [12] was 40.7% (inactive) and 58% (inactive), the growth [13] was 33.1% (inactive) and 12.5% (inactive) and the growth [20] was 62.1% (inactive) and 63.3% (inactive). For the same compound, the growth [14] was 35.5% (inactive) and 54% (inactive), the growth [15] was 27.2% (inactive) and -9.09% (active) and the growth [16] was -41.7% (active) and -41.6% (active). For the same compound, the growth [17] was -0.815% (active) and 31.2% (inactive).
In the case of COC12C(COC(N)=O)C3=C(C(=O)C(C)=C(N)C3=O)N1CC1C2N1C (stereo not drawn), the growth [1] is reported as 33.2% (inactive), the growth [2] is reported as 8.04% (active) and the growth [3] is reported as 32.9% (inactive). For the same compound, the growth [4] was 39.1% (inactive), the growth [5] was 43% (inactive) and the growth [6] was 47% (inactive). The growth [7] was 11.6% (inactive), the growth [8] was 46.3% (inactive) and the growth [9] was 28.3% (inactive). The growth [11] was 91.4% (inactive), the growth [19] was 91.7% (inactive) and the growth [12] was 46.8% (inactive). The growth [13] was 32.7% (inactive), the growth [20] was 69.4% (inactive) and the growth [18] was 10.8% (inactive). For the same compound, the growth [14] was 16.6% (inactive), the growth [15] was 46.9% (inactive) and the growth [16] was -23.2% (active). For the same compound, the growth [17] was 24.8% (inactive).
With CC/C(=C/c1ccc(OC)cc1OC)[N+](=O)[O-] the growth [1] was -35.9% (active), the growth [2] was -1.29% (active) and the growth [3] was 44.9% (inactive). For the same compound, the growth [4] was 41.6% (inactive), the growth [5] was 43.5% (inactive) and the growth [6] was 50% (inactive). For the same compound, the growth [7] was 38.1% (inactive), the growth [8] was -36.2% (active) and the growth [9] was -85.1% (active). The growth [10] was 2.66% (active), the growth [11] was 34.4% (inactive) and the growth [12] was 15.9% (inactive). The growth [13] was 28.1% (inactive), the growth [14] was 49.2% (inactive) and the growth [15] was 76.8% (inactive). The growth [16] was 15.7% (inactive).
For C[C@@H]1C[C@@H]([C@H](O)CC2CC(=O)NC(=O)C2)C(=O)[C@@H](C)C1, the growth [1] was 8.36% (active), the growth [2] was 3.76% (active) and the growth [3] was 8.07% (active). The growth [4] was 10.5% (inactive), the growth [5] was 3.25% (active) and the growth [6] was 8.32% (active). For the same compound, the growth [7] was 0.54% (active), the growth [8] was 5.43% (active) and the growth [9] was -10.7% (active). For the same compound, the growth [10] was -13.1% (active), the growth [11] was -6.5% (active) and the growth [12] was -0.0682% (active). For the same compound, the growth [13] was 0.7% (active), the growth [18] was 3.19% (active) and the growth [14] was 15.9% (inactive). The growth [15] was 17.7% (inactive) and the growth [16] was -3.87% (active).
In the case of COS(=O)(=O)c1ccccc1, the growth [1] is reported as 108% (inactive), the growth [2] is reported as 110% (inactive) and the growth [3] is reported as 95.2% (inactive). For the same compound, the growth [4] was 110% (inactive), the growth [5] was 96.4% (inactive) and the growth [6] was 102% (inactive). For the same compound, the growth [7] was 108% (inactive), the growth [8] was 102% (inactive) and the growth [9] was 102% (inactive). The growth [10] was 113% (inactive), the growth [11] was 101% (inactive) and the growth [12] was 112% (inactive). For the same compound, the growth [13] was 89.5% (inactive), the growth [14] was 104% (inactive) and the growth [15] was 112% (inactive). The growth [16] was 106% (inactive) and the growth [17] was 99.7% (inactive).

— PubChem BioAssay (NCI)
